# Screening data: PubChem BioAssay, National Center for Advancing Translational Sciences (NCATS)
# Rows were chosen to be rich in hits. Some 2.3% of all compounds tested hit in one or more screens of this group.
# Nrf2 ARE act = activators of Nrf2 (ARE) signaling; AREc32 ARE-luciferase reporter (MCF7-derived line), luminescence, 24 h; Potency, µM (titrated, usually from 46.1 µM), for the others: at the highest dose activation, hits mostly activators; 410,000 compounds, 0.31% hits; AID 624171; further: % of control where 0% means no effect; nearly all actives have a fitted effect of over 65% in size
#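 Steps: seed AREc32_Fluc cells (1000/well, 5% FBS OPTI-MEM); incubate overnight at 37 deg C; add 23 nL compound; incubate 24 hr; add Steady-Glo; hold 30 min RT; read luminescence.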
# A549 tox = A549 cytotoxicity, counter-screen for Nrf2 inhibitors; 390,000 compounds, 0.16% hits; Potency, µM (highest dose often 46 µM), without a hit: top-dose activity change, negative = cytotoxicity, most hits filed as inhibitors; AID 504648; A549 ARE-Fluc cells, CellTiter-Fluor viability, 18-24 h; further: on the % scale 0 is the no-effect control and ±100 the full control effect
#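 Cytotoxicity counterscreen: CellTiter-Fluor fluorescence was measured in A549 ARE_Fluc cells after 18-24 h of compound exposure in a concentration series. The subsequent BugLite luminescent read reports ARE-luciferase activity.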
# Nrf2 block = Nrf2 pathway inhibition | A549 ARE-Fluc reporter, luciferase luminescence, 18-24 h | Potency, µM (series often up to 46 µM), without a hit: top-dose activity change, negative = inhibition, usual class: inhibitors | 360,000 compounds, 2.1% hits | AID 504444; further: on the % scale 0 is the no-effect control and ±100 the full control effect; nearly all actives have a fitted effect of over 60% in size
#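 In this cell-based qHTS, ARE-driven firefly luciferase in A549 cells reports Nrf2 activity; the luminescent signal after BugLite lysis is the measured value, with a prior CellTiter-Fluor read for cell health.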
# Rango complex inh = inhibitors of Rango-importin beta complex formation | 340,000 compounds, 0.031% hits | AID 540263 | Potency, µM (highest dose often 92.2 µM), for inactives: at the highest dose inhibition of complex formation | Rango CFP/YFP FRET sensor + importin beta, 45 min; calls by dose curve;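 further: 0% = DMSO wells and 100% = buffer wells lacking importin beta; nearly all actives have a fitted effect of over 15% in size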
#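 Inhibition scored from the CFP 486 nm/YFP 530 nm FRET ratio 45 min after adding 0.125 microM importin beta to 50 nM Rango biosensor preincubated 5 min with compound (room temperature, PBS with DTT, Tween-20, BSA). No-importin wells as positive control.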
# Rango release inh = prevents RanGTP from dissociating the Rango-importin beta complex; O95149+P62826; Biochemical FRET Rango-importin beta, RanGTP-induced dissociation; Potency, µM (series often up to 46.1 µM), for the others: top-dose activity change, negative = inhibition; 340,000 compounds, 0.071% hits; calls by dose curve; further: % of control where 0% means no effect; nearly all actives have a fitted effect of over 45% in size
#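 Rango FRET biosensor (snurportin-1 IBB flanked by N-terminal EYFP and C-terminal CFP10) at 0.1 uM, with 0.25 uM importin beta in PBS, 1mM DTT, 0.02% Tween-20, 0.1% BSA. 0.6 uM Ran, 2mM GTP and 0.2 uM RCC1 were then added for 45 min at room temperature. Inhibition read as loss of FRET rise.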
# Starred values were filed as active, the others as inactive; ? = inconclusive; · = no result given. Unless noted, the call rests on the fitted dose curve; in most records, active means well fitted curve in the direction sought with a large enough effect; inconclusive means small, poorly fitted or top-dose-only effect, or another doubt; inactive means no such curve, though single readings can be large; an effect the other way counts as inactive or inconclusive. Potency means the concentration at half of the fitted maximal effect.
SMILES,Nrf2 ARE act,A549 tox,Nrf2 block,Rango complex inh,Rango release inh
CC(O)C1C=CC=CC(=O)OC2CC3OC4C5OC5(C)C(O)CC4(COC(=O)C(O)C(C)CCO1)C2(C)C31CO1 (stereo unspecified),-2.2%,·,0.259µM*,0.9%,10.8%
O=C(NCc1ccc(Cl)cc1)C1CCCN(C(=O)c2cnn(-c3ccc(F)cc3)c2-n2cccc2)C1 (stereo unspecified),1.2%,-10.7%,?,·,·
COc1ccc(N2CCN(CCCNC(=O)c3cnn(-c4ccc(F)cc4)c3-n3cccc3)CC2)cc1,3.5%,0.7%,?,·,·
O=C(C1CCN(S(=O)(=O)c2ccc(Br)s2)CC1)N1CCN(c2ccc(F)cc2)CC1,-0.8%,-7.2%,?,·,·
Cc1c(P(=S)(c2ccccc2)c2ccccc2)[n+]2ccccc2n1C/C=C/c1ccccc1,-3.2%,-18.0%,?,·,·
CC(=O)OC(C)(C)/C=C/C(=O)[C@](C)(O)C1[C@H](O)C[C@@]2(C)C3CC=C4C(C[C@H](O)C(=O)C4(C)C)[C@]3(C)C(=O)C[C@]12C (stereo partly specified),-2.6%,0.651µM*,?,-2.3%,-2.1%
CC(=O)O[C@H]1[C@H]2O[C@]23[C@@H]2CC[C@]4(O)C[C@@H](O)CC[C@]4(C)C2CC[C@]3(C)[C@H]1c1ccc(=O)oc1 (stereo partly specified),-4.8%,?,0.058µM*,-0.1%,12.5%
c1ccc2nc3ccccc3nc2c1,3.8%,?,20.6µM*,-2.9%,2.8%
CC1=CC2OC3CC4OC(=O)C=CC=CC(=O)OCCC(C)C(O)C(=O)OCC2(CC1)C4(C)C31CO1 (stereo unspecified),-2.4%,·,0.0046µM*,-1.4%,17.5%
CSc1cccc(NC(=O)C2CCN(C(=O)c3cnn(-c4ccccc4)c3-n3cccc3)CC2)c1,7.0%,-22.2%,23.1µM*,·,·
CC(C)(O)/C=C/C(=O)C(C)(O)C1C(O)CC2(C)C3CC=C4C(C=C(O)C(=O)C4(C)C)C3(C)C(=O)CC12C (stereo unspecified),-2.3%,2.31µM*,1.46µM*,2.8%,-3.1%
C=C1C(=O)OC2CC(C)C3C=CC(=O)C3(C)C(O)C12 (stereo unspecified),-2.8%,10.3µM*,5.8µM*,0.4%,2.6%
CCOC(=O)C(O)(c1ccc(N(C)C(=O)COc2ccccc2)cc1)C(F)(F)F (stereo unspecified),0.0%,-1.4%,-8.4%,0.2%,4.2%
C=C1C(=O)O[C@@H]2C[C@@H](C)[C@@H]3C4OC4C(=O)[C@@]3(C)[C@@H](O)[C@H]12 (stereo partly specified),-3.3%,?,?,0.0%,7.4%
CCOc1ccc(Nc2ncnc3c2nnn3Cc2ccccc2)cc1,2.6%,2.4%,4.1%,-1.0%,42.2%
C[C@]12CC[C@H](O)CC1=CCC1C2CC[C@@]2(C)C1C[C@@H]1CC(=O)O[C@@H]12 (stereo partly specified),0.4%,3.1%,18.4µM*,1.1%,-11.5%
CCCOC(=O)c1c(C)oc2c1cc(NS(=O)(=O)c1ccc(OCC)cc1)c1ccccc12,2.9%,-2.1%,?,·,·
CN(C)C(=O)O/N=C(\N)COc1ccc(C(C)(C)C)cc1,-4.3%,20.6µM*,?,3.5%,-0.1%
Cc1ccc(C(=O)Cn2c(-c3ccccc3)noc2=O)cc1,3.2%,0.0%,-27.8%,?,20.5%
Cc1ccc(NC(=O)C2CCCN(C(=O)c3cnn(-c4ccccc4)c3-n3cccc3)C2)cc1 (stereo unspecified),0.6%,-6.1%,13µM*,·,·
C=C1C(=O)O[C@H]2C[C@@H](C)[C@@H]3C=CC(=O)[C@@]3(C)C[C@H]12,-3.4%,?,20.6µM*,-0.1%,4.9%
C=C1C(=O)O[C@H]2[C@H]1[C@H](OC(=O)CC(=O)O[C@@H]1C[C@@H](C)[C@@H]3C=CC(=O)[C@@]3(C)[C@H]3OC(=O)C(=C)[C@H]13)C[C@@H](C)[C@H]1C=CC(=O)[C@]12C,?,-5.7%,9.3%,-4.5%,5.9%
